Where “and” joins values, the source holds several entries; their conditions need not be identical. Equal values may be shown once. In all, about 5,500 compounds went through this assay and about 2,000 (36%) were called active. Roughly 18% stayed inconclusive and do not appear here. No stated cut-off is given here; in the data, active means normalized growth mostly below about 0.91 (no sharp cut-off); inconclusive means no clear call, values can overlap the other calls; inactive means mostly above about 0.92. The list shows a part of the results.
Test: chemical genetic growth profiling, strain panel (AID 1159580);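 further: tested at 20 µM; growth read once vehicle control cultures reached saturation at 30 °C; 1 = growth at the plate median or of vehicle wells; lower values mean less growth of the strain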
Details: S. cerevisiae deletion strains, growth OD
[1] = locus YHR030C, strain SLT2, active compounds read low
[2] = locus YHR079C, strain IRE1, active compounds read low
[3] = locus YJL095W, strain BCK1, active compounds read low
[4] = locus YJR066W, strain TOR1, active compounds read low
[5] = locus YLR113W, strain HOG1, active compounds read low
[6] = locus YNL183C, strain NPR1, active compounds read low
[7] = locus YOR231W, strain MKK1, active compounds read low
[8] = locus YPL256C, strain CLN2, active compounds read low

Measured: normalized growth

NCC[C@@H](O)C(=O)N[C@@H]1C[C@H](N)[C@@H](O[C@H]2O[C@H](CN)[C@@H](O)[C@H](O)[C@H]2O)[C@H](O)[C@H]1O[C@H]1O[C@H](CO)[C@@H](O)[C@H](N)C1O (some centres undefined)
inactive: locus YAL013W, strain DEP1, active compounds read low 0.974 | locus YAL021C, strain ccr4, active compounds read low 1.02 | locus YAL026C, strain drs2, active compounds read low 1.02 | locus YAL030W, strain snc1, active compounds read low 1.04 | locus YBL061C, strain skt5, active compounds read low 1.03 | locus YBR009C, strain hhf1, active compounds read low 1.03 | locus YBR021W, strain FUR4, active compounds read low 0.96 | locus YBR023C, strain chs3, active compounds read low 1.04 | locus YBR171W, strain sec66, active compounds read low 1.04 | locus YBR229C, strain ROT2, active compounds read low 0.999 | locus YBR231C, strain swc5, active compounds read low 1.04 | locus YBR279W, strain paf1, active compounds read low 1.03 | locus YCL011C, strain gbp2, active compounds read low 1.03 | locus YCL016C, strain dcc1, active compounds read low 1.04 | locus YCL029C, strain bik1, active compounds read low 1.02 | locus YCL061C, strain MRC1, active compounds read low 1.02 | locus YCL069W, strain vba3, active compounds read low 1.04 | locus YCR088W, strain abp1, active compounds read low 1.03 | locus YDL005C, strain med2, active compounds read low 1.04 | locus YDL035C, strain GPR1, active compounds read low 0.986 | locus YDL040C, strain nat1, active compounds read low 1.04 | locus YDL074C, strain BRE1, active compounds read low 0.983 | locus YDL101C, strain DUN1, active compounds read low 0.999 | locus YDL185W, strain tfp1, active compounds read low 1.02 | locus YDL192W, strain arf1, active compounds read low 1.01 | locus YDR001C, strain nth1, active compounds read low 1.02 | locus YDR069C, strain doa4, active compounds read low 1.03 | locus YDR101C, strain arx1, active compounds read low 0.998 | locus YDR137W, strain rgp1, active compounds read low 1.04 | locus YDR159W, strain sac3, active compounds read low 1.05 | locus YDR162C, strain NBP2, active compounds read low 1.01 | locus YDR195W, strain ref2 1.08 | locus YDR297W, strain sur2, active compounds read low 1.03 | locus YDR318W, strain mcm21, active compounds read low 1.01 | locus YDR334W, strain swr1, active compounds read low 1.01 | locus YDR335W, strain msn5, active compounds read low 1.04 | locus YDR388W, active compounds read low 1.01 | locus YDR392W, strain spt3, active compounds read low 1.06 | locus YDR502C, strain sam2, active compounds read low 1.01 | locus YEL003W, strain gim4, active compounds read low 1.03 | locus YEL037C, strain rad23, active compounds read low 1.03 | locus YEL061C, strain CIN8 (second series), active compounds read low 1.04 | locus YEL061C, strain CIN8, active compounds read low 1 | locus YER015W, strain faa2, active compounds read low 1.03 | locus YER016W, strain bim1, active compounds read low 1 | locus YER110C, active compounds read low 1.03 | locus YER111C, strain swi4, active compounds read low 1.03 | locus YER155C, strain BEM2 (second series), active compounds read low 1.02 | locus YER155C, strain BEM2, active compounds read low 1.01 | locus YER167W, strain BCK2, active compounds read low 0.986 | locus YFR010W, strain ubp6, active compounds read low 1.05 | locus YGL078C, strain dbp3, active compounds read low 1 | locus YGL086W, strain mad1, active compounds read low 1 | locus YGL167C, strain pmr1, active compounds read low 1.03 | locus YGL173C, strain kem1, active compounds read low 1.04 | locus YGL227W, strain vid30, active compounds read low 1.05 | locus YGL240W, strain doc1, active compounds read low 1.01 | locus YGL248W, strain PDE1, active compounds read low 0.999 | locus YGL253W, strain hxk2, active compounds read low 1.02 | locus YGR078C, strain PAC10, active compounds read low 0.997 | locus YGR135W, strain pre9, active compounds read low 0.988 | locus YGR252W, strain gcn5, active compounds read low 0.944 | locus YHR013C, strain ard1, active compounds read low 1.04 | locus YHR027C, strain rpn1, active compounds read low 1.03 | [1] 1.01 and 1.02 | locus YHR079C, strain IRE1 (second series), active compounds read low 1.02 | [2] 1.03 | locus YHR094C, strain hxt1, active compounds read low 1.03 | locus YHR129C, strain ARP1, active compounds read low 1.01 | locus YHR142W, strain chs7, active compounds read low 1.06 | locus YHR200W, strain rpn10, active compounds read low 1.02 | locus YIL066C, strain RNR3, active compounds read low 1 | locus YIL073C, strain SPO22, active compounds read low 1.19 | locus YIL125W, strain kgd1, active compounds read low 1.01 | locus YIR030C, strain dcg1, active compounds read low 1.03 | locus YJL092W, strain hpr5, active compounds read low 1.03 | locus YJL095W, strain BCK1 (second series), active compounds read low 1 | [3] 0.999 and 1.02 | locus YJL115W, strain asf1, active compounds read low 1.04 | locus YJL129C, strain trk1, active compounds read low 1.07 | locus YJL134W, strain LCB3, active compounds read low 1.01 | locus YJL154C, strain vps35, active compounds read low 1.03 | locus YJL164C, strain tpk1, active compounds read low 1.01 | locus YJL166W, strain qcr8, active compounds read low 1.03 | locus YJL168C, strain set2, active compounds read low 1.01 | locus YJL187C, strain SWE1 (second series), active compounds read low 0.999 | locus YJL187C, strain SWE1, active compounds read low 1.03 | locus YJR043C, strain POL32, active compounds read low 0.983 | [4] 0.975 | locus YJR075W, strain HOC1, active compounds read low 0.995 | locus YKL009W, strain mrt4, active compounds read low 1.02 | locus YKL068W, active compounds read low 1.01 | locus YKL085W, strain MDH1 (second series), active compounds read low 1.01 | locus YKL085W, strain MDH1, active compounds read low 1.01 | locus YKL160W, strain elf1, active compounds read low 1.01 | locus YKR001C, strain vps1, active compounds read low 1.01 | locus YKR026C, strain gcn3, active compounds read low 1.07 | locus YKR091W, strain srl3, active compounds read low 1.01 | locus YLL001W, strain dnm1, active compounds read low 1.02 | locus YLL026W, active compounds read low 1.01 | locus YLL041C, strain sdh2, active compounds read low 1.03 | locus YLR027C, strain aat2, active compounds read low 1.02 | locus YLR039C, strain RIC1, active compounds read low 1.04 | locus YLR058C, strain SHM2, active compounds read low 1.01 | locus YLR102C, strain apc9, active compounds read low 1.01 | [5] 1.03 | locus YLR221C, strain rsa3, active compounds read low 1.01 | locus YLR258W, strain gsy2, active compounds read low 1.02 | locus YLR262C, strain YPT6 (second series), active compounds read low 1.03 | locus YLR262C, strain YPT6, active compounds read low 1.04 | locus YLR268W, strain sec22, active compounds read low 1.04 | locus YLR320W, strain mms22, active compounds read low 1.03 | locus YLR330W, strain CHS5, active compounds read low 1.01 | locus YLR342W, strain FKS1 (second series), active compounds read low 0.966 | locus YLR342W, strain FKS1, active compounds read low 1.03 | locus YLR357W, strain rsc2, active compounds read low 1.09 | locus YLR370C, strain arc18, active compounds read low 1.03 | locus YLR371W, strain rom2, active compounds read low 1.01 | locus YLR384C, strain iki3, active compounds read low 1.03 | locus YLR418C, strain cdc73, active compounds read low 1.01 | locus YML016C, strain PPZ1, active compounds read low 1.01 | locus YML032C, strain rad52, active compounds read low 1.01 | locus YML120C, strain ndi1, active compounds read low 1.02 | locus YML124C, strain tub3, active compounds read low 1.01 | locus YMR058W, strain fet3, active compounds read low 1.04 | locus YMR078C, strain ctf18, active compounds read low 1.02 | locus YMR125W, strain sto1, active compounds read low 1.06 | locus YMR129W, active compounds read low 1.03 | locus YMR205C, strain PFK2, active compounds read low 1.05 | locus YMR223W, strain ubp8, active compounds read low 1.01 | locus YMR231W, strain pep5, active compounds read low 1.03 | locus YMR263W, strain SAP30, active compounds read low 1 | locus YMR307W, strain GAS1, active compounds read low 0.921 | locus YNL067W, strain RPL9B, active compounds read low 0.992 | locus YNL071W, strain lat1, active compounds read low 1.02 | locus YNL153C, strain GIM3, active compounds read low 0.996 | [6] 0.952 | locus YNL209W, strain ssb2, active compounds read low 1.02 | locus YNL233W, strain BNI4, active compounds read low 1.02 | locus YNL248C, strain rpa49, active compounds read low 0.984 | locus YNL250W, strain rad50, active compounds read low 1.01 | locus YNL271C, strain bni1, active compounds read low 1.02 | locus YNL298W, strain CLA4, active compounds read low 1.02 | locus YNL307C, strain MCK1, active compounds read low 1.02 | locus YNL322C, strain KRE1 (second series), active compounds read low 1.04 | locus YNL322C, strain KRE1, active compounds read low 1.01 | locus YNR049C, strain mso1, active compounds read low 1.03 | locus YNR052C, strain pop2, active compounds read low 1.02 | locus YOL006C, strain TOP1, active compounds read low 0.932 | locus YOL012C, strain htz1 0.906 | locus YOL147C, strain pex11, active compounds read low 1.02 | locus YOR001W, strain rrp6, active compounds read low 1.05 | locus YOR061W, strain CKA2, active compounds read low 1.01 | locus YOR069W, strain VPS5, active compounds read low 1.01 | locus YOR070C, strain gyp1, active compounds read low 1.03 | locus YOR080W, strain dia2, active compounds read low 1.05 | locus YOR083W, strain WHI5, active compounds read low 1.02 | locus YOR106W, strain vam3, active compounds read low 1.04 | locus YOR136W, strain idh2, active compounds read low 1.02 | locus YOR144C, strain elg1, active compounds read low 1.02 | locus YOR184W, strain ser1, active compounds read low 1.03 | [7] 1 | locus YOR265W, strain rbl2, active compounds read low 1.04 | locus YOR270C, strain vph1, active compounds read low 1.05 | locus YOR290C, strain snf2, active compounds read low 1.04 | locus YOR316C, strain cot1, active compounds read low 1.02 | locus YPL051W, strain arl3, active compounds read low 1.02 | locus YPL078C, strain atp4, active compounds read low 1.03 | locus YPL106C, strain sse1, active compounds read low 1.07 | locus YPL240C, strain hsp82, active compounds read low 1.02 | [8] 1.04 | locus YPR119W, strain clb2, active compounds read low 1.01 | locus YPR141C, strain kar3, active compounds read low 1.01 | locus YPR163C, strain tif3, active compounds read low 1.02 | locus YPR167C, strain met16, active compounds read low 1.02 | strain wtn01, active compounds read low 1.01

NC(=O)CC[C@H](N)C(=O)O
inactive: [1] 0.98 | [2] 0.977 | [3] 0.965 | [4] 0.941 | [5] 0.976 | [6] 0.954 | [7] 0.98 | [8] 0.972

Reference: PubChem BioAssay AID1159580 (chemical genetic matrix, 2015)
